Results as given in PubChem BioAssay.
Activity calls are given as the source filed them.

Tests used:
Albumin (Bos taurus) = Albumin (Bos taurus) (UniProt P02769); test: compounds binding labelled BSA control protein – biochemical, small-molecule microarray, Alexa647 label, 635/667 nm fluorescence, artefact control for SMM control protein annotation, profiling panel (AID 1118); settings: BSA-A647 binding, fluorescence 635 nm, higher = more signal;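 also: score merges 667 nm emission intensity and signal-to-noise per printed compound spot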
Chain of Albumin (Bos taurus) (P02769 whole entry, looked up): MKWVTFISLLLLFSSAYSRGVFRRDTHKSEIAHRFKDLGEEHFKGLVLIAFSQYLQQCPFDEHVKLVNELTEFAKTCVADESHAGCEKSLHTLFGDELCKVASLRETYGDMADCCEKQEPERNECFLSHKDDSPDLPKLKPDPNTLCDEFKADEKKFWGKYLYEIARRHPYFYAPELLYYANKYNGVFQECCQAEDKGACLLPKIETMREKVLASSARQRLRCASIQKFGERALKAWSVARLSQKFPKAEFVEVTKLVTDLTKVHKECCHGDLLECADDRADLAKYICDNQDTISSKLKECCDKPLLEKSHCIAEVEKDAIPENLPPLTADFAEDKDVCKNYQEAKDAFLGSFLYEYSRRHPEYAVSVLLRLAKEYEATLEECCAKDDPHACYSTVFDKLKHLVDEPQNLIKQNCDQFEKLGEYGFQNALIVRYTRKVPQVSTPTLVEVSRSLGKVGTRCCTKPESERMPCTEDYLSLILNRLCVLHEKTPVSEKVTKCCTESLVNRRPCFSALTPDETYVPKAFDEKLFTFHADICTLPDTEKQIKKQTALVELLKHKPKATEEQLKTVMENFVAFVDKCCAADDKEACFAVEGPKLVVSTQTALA

[1] = probe aXIP binding to arrayed compounds – biochemical, NeuroSMM set, 635/667 nm fluorescence, primary screen (AID 1119); settings: small-molecule microarray, higher = more signal, called active from +8 up or from −8 down;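 also: probe is the protein aXip251-270 applied at 1 µg/mL to compound-printed slides; binding of probe to printed compounds measured as 667 nm fluorescence plus signal to noise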
[2] = probe aNOTCH3 binding on compound microarray – biochemical, small-molecule microarray, 635/667 nm fluorescence, primary screen (AID 1120); settings: higher = more signal;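 also: probe is a biotin-tagged antibody raised against NOTCH3 rather than NOTCH3 protein; score merges spot fluorescence near 667 nm with spot signal to noise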
[3] = probe aNOTCH2 binding on compound microarray – biochemical, small-molecule microarray, 635/667 nm fluorescence, primary screen (AID 1121); settings: higher = more signal;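 also: score merges feature fluorescence read at 667 nm with its signal to noise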
[4] = biological target: Carbonic anhydrase 2 (Homo sapiens) (UniProt P00918); test: compounds binding carbonic anhydrase 2 – biochemical, small-molecule microarray, Alexa647-labelled CAII, profiling panel (AID 1122); settings: CAII-A647 binding fluorescence, higher = more signal
[5] = COS7 lysate on small-molecule microarray, probe aHis, 635 nm (AID 1123); settings: COS7 cell lysate, fluorescence, higher = more signal;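 also: z-score combines 667nm fluorescence intensity with signal-to-noise per printed compound spot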
[6] = probe aLAP1 signal on lysate-treated microarray – cell lysate, small-molecule microarray, COS7 lysate, primary screen (AID 1124); settings: probe aLAP1, fluorescence, higher = more signal;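 also: lysate comes from COS7 cells expressing LAP1 and is applied at 0.3 µg/mL; score merges spot fluorescence near 667 nm with signal-to-noise over triplicate slides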
Sam68 (KHDRBS1) = test: compounds binding KHDRBS1 protein – biochemical, small-molecule microarray, 635 nm fluorescence, primary screen (AID 1125); settings: higher = more signal;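 also: score merges 667 nm channel intensity with signal to noise over triplicate slides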
[7] = test system: Chordin-like protein 2 (CHRDL2); test: compounds binding chordin-like 2 – biochemical, small-molecule microarray, 635 nm fluorescence, primary screen (AID 1126); settings: fluorescence 635 nm, higher = more signal;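 also: printed compound slides probed with Chrdl2 protein at 4 µg/mL for 1 h at 4 C; score merges 667 nm emission intensity with signal to noise over three replicate slides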
[8] = biological target: Concanavalin-A (Canavalia ensiformis) (UniProt P02866); test: compounds binding concanavalin A lectin – biochemical, small-molecule microarray, Alexa647 label, 635 nm, artefact control for SMM control protein annotation, primary screen (AID 1127); settings: ConA-A647 binding fluorescence, higher = more signal;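 also: z combines 667 nm emission intensity with signal-to-noise across three replicate slides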
Chain of Concanavalin-A (Canavalia ensiformis) (P02866 whole entry, looked up): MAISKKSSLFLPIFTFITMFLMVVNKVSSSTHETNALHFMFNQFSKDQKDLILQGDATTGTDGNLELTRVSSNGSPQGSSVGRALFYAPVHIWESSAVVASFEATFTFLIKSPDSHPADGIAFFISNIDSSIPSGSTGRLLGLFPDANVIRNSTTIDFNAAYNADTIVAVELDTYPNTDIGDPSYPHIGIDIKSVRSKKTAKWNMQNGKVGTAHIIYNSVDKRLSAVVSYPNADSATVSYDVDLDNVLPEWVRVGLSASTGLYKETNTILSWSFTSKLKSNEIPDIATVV

[9] = compounds binding Alexa647 anti-His antibody – biochemical, small-molecule microarray, 635 nm fluorescence, artefact control for SMM control protein annotation, primary screen (AID 1128); settings: higher = more signal;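 also: score merges feature fluorescence with signal-to-noise for each printed compound spot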
[10] = test system: Human papillomavirus type 1a E7 protein (residues 1-88); test: HPV1a E7 small-molecule binders, primary screen, biochemical, small-molecule microarray, residues 1-88, 635 nm (AID 1129); settings: small-molecule microarray binding, fluorescence 635 nm; higher = more signal
[11] = biological target: Focal adhesion kinase 1 (Homo sapiens) (UniProt Q05397); test: PTK2 protein binding on printed compound slides – biochemical, small-molecule microarray, 635/667 nm fluorescence, BSA, DTT, primary screen (AID 1130); settings: 635 nm fluorescence, higher = more signal;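 also: composite of spot emission at 667 nm and signal to noise over triplicate slides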
Chain of Focal adhesion kinase 1 (Homo sapiens) (Q05397 whole entry, looked up): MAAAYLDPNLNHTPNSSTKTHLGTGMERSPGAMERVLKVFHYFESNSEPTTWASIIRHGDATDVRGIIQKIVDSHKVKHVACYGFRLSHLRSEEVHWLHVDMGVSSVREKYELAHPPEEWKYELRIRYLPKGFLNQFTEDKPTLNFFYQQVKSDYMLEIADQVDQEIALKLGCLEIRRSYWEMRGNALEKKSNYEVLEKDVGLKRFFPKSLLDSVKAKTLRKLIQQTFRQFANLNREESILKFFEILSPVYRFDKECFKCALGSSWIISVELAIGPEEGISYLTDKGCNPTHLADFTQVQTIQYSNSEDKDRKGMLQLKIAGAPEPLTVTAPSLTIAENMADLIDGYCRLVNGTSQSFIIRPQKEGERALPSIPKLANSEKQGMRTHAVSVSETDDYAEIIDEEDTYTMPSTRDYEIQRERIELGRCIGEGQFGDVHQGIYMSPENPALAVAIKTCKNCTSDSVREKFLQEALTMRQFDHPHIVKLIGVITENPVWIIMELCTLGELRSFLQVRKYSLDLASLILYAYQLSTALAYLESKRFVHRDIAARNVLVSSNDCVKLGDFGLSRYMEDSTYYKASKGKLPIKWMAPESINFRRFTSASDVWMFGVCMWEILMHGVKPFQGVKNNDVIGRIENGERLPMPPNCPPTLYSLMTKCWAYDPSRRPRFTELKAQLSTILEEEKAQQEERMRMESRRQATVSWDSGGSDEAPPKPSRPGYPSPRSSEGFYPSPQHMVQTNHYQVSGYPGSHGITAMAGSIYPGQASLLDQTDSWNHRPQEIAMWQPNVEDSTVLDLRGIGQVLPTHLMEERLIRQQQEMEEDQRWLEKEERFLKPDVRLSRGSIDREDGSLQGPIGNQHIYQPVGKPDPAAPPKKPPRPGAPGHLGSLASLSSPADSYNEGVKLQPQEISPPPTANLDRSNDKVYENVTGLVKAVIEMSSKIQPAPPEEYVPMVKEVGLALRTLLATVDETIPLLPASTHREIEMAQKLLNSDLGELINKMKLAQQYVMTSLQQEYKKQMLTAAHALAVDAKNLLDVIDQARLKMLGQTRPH

[12] = test system: Fibrinogen (Alexa647-labelled); test: Alexa647-fibrinogen binding to printed small molecules – biochemical, small-molecule microarray, 635/667 nm fluorescence, artefact control for SMM control-protein annotation, profiling panel (AID 1131); settings: fibrinogen-A647 binding fluorescence, higher = more signal;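 also: z-score merges 667 nm fluorescence with per-spot signal-to-noise over triplicate slides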
[13] = biological target: Follistatin (Homo sapiens) (UniProt P19883); test: FST protein binding to printed compounds – biochemical, small-molecule microarray, 635/667 nm fluorescence, primary screen (AID 1132); settings: 635 nm fluorescence, higher = more signal
Chain of Follistatin (Homo sapiens) (P19883 whole entry, looked up): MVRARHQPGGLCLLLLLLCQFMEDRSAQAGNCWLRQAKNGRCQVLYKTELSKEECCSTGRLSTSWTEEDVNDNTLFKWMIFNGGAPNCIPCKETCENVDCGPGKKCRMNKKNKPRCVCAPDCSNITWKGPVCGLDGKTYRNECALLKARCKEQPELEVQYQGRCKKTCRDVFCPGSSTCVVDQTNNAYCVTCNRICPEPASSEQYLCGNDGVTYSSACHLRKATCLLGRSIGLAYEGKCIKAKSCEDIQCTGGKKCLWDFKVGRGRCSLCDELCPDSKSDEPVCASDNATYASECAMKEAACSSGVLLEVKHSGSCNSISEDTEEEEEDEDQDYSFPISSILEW

[14] = biological target: Fibroblast growth factor 2 (Homo sapiens) (UniProt P09038); test: basic fibroblast growth factor binding to printed compounds – biochemical, small-molecule microarray, 635/667 nm fluorescence, primary screen (AID 1133); settings: FGF2, fluorescence 635/667, higher = more signal
Chain of Fibroblast growth factor 2 (Homo sapiens) (P09038 whole entry, looked up): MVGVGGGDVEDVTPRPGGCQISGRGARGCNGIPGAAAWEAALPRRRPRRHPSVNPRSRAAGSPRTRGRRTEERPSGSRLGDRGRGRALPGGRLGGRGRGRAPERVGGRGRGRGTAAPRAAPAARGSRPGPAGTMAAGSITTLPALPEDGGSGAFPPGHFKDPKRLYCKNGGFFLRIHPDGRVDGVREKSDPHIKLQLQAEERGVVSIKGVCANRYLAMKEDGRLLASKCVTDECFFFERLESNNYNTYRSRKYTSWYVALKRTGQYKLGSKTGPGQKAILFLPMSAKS

[15] = JC-1 mitochondrial potential readout, lung cancer cells – cell-based, A549, JC-1 fluorescence, basal, 24 h, 100 nL, profiling panel (AID 1138); settings: higher = more signal;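 also: A549 lung adenocarcinoma cells under basal conditions with no added stimulus; test concentration not given here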
Lefty1 = Lefty1 protein binding to printed compounds – biochemical, small-molecule microarray, 635/667 nm fluorescence, primary screen (AID 1139); settings: fluorescence 635/667, higher = more signal
[16] = test system: wheat germ agglutinin (Triticum aestivum), Alexa647-labelled; test: Alexa647-WGA lectin binding to printed small molecules – biochemical, small-molecule microarray, 635/667 nm fluorescence, artefact control for SMM control-protein annotation, profiling panel (AID 1140); settings: WGA-A647 binding, 635 nm fluorescence, higher = more signal;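 also: score merges 667 nm feature emission with signal to noise over triplicate slides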
[17] = biological target: Luciferin 4-monooxygenase (Photinus pyralis) (UniProt P08659); test: inhibition of purified Photinus pyralis luciferase – biochemical, luminescence, purified enzyme, 2006 set, primary screen (AID 1141); settings: purified firefly luciferase, SteadyGlo luminescence, 30 min; higher = more signal, called active from +8 up or from −8 down;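 also: cell-free assay with purified firefly luciferase at 100 ng per well in PBS; test concentration not given here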
Chain of Luciferin 4-monooxygenase (Photinus pyralis) (P08659 whole entry, looked up): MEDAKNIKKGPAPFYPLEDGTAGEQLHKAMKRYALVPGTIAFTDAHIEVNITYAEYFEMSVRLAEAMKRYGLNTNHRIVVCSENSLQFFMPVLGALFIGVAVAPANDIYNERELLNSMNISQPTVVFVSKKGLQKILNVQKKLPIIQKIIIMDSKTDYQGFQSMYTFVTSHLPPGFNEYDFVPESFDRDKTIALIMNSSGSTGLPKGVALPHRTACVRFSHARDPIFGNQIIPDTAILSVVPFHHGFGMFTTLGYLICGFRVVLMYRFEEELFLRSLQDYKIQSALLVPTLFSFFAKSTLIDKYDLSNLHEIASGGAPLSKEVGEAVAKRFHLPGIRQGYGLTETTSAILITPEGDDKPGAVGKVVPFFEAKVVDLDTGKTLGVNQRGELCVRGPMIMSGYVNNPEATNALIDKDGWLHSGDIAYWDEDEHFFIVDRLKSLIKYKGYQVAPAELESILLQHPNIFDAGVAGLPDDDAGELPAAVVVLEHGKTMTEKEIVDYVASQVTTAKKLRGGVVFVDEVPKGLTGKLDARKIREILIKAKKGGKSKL

Compound	composite z-score (Albumin (Bos taurus))	composite Z-score [1]	composite z-score [2]	composite z-score [3]	composite z-score [4]	composite z-score [5]	composite z-score [6]	composite z-score (Sam68 (KHDRBS1))	composite z-score [7]	composite z-score [8]	composite z-score [9]	composite z-score [10]	composite z-score [11]	composite z-score [12]	composite z-score [13]	composite z-score [14]	z-score [15]	composite z-score (Lefty1)	composite z-score [16]	z-score [17]
[N-]=[N+]=NCc1ccccc1[C@@H]1OC(c2ccc(OCCCO)cc2)=N[C@]1(Cc1ccccc1N=[N+]=[N-])C(=O)NCC(O)CO (stereo not given in full)	0.98	0.71 (inactive)	0.409	0.252	0.614	3.16	0.695	1.32	-0.703	1.11	2.76	1.2	0.955	0.911	1.05	1.26	0.637	-0.459	1.22	-2.1 (inactive)
CN(C)CCCC[C@@H]1NC(=O)[C@H]2C[C@@H](C(=O)O)[C@@H](c3ccc(O)cc3)N2C1=O	0.705	3.89 (inactive)	1.65	0.68	0.946	4.01	1.31	1.33	1.48	1.24	3.85	1.31	1.99	1.04	1.52	1.83	-0.447	1.63	1.65	-0.367 (inactive)
CCCCC(O)C1C=CC2C(=O)N(c3ccccc3)C(=O)C2N1Nc1ccccc1 (stereo not given)	0.901	-0.539 (inactive)	0.0248	-0.0596	0.0784	2.59	-0.0672	0.576	-1.17	0.557	0.781	1.14	0.438	0.543	-0.0278	-1.26	0.656	0.173	1.17	0.438 (inactive)
Cc1ccc(S[C@]2(C(=O)NC3CC3)CC(=O)N(C(C)C)[C@@H]2c2ccc(CO)cc2I)cc1	0.899	-0.6 (inactive)	-0.364	-0.2	0.7	1.16	0.048	0.238	-1.06	0.0412	1.49	0.882	0.411	-0.36	0.536	-0.471	0.51	0.303	0.969	1.29 (inactive)
COC(=O)[C@@]1(Cc2ccccc2)N=C(c2ccc(OCCCO)cc2)O[C@H]1c1ccccc1CN=[N+]=[N-]	-0.158	0.282 (inactive)	0.0655	-0.12	0.6	2.02	-0.415	1.2	-0.111	0.505	1.91	0.997	0.291	0.447	1.33	1.02	-1.07	0.434	0.0777	-2.05 (inactive)
Cc1ccc(N2C(=O)c3ccccc3[C@](C)(C(=O)NCCCN(C)C)[C@@H]2c2ccc(CO)cc2)nc1	0.656	-0.392 (inactive)	-0.0984	-0.13	0.281	0.93	-0.728	0.276	-1.19	0.0368	-0.479	-0.254	0.304	-0.18	0.351	-1.21	0.361	-0.28	-0.0926	-0.156 (inactive)
CC(C)(C)N1CC=CC23O[C@@H]4/C=C\CCCOC(=O)C4[C@H]2C(=O)N(CCCO)[C@@H]3C1=O (stereo not given in full)	0.706	-0.191 (inactive)	0.134	-0.0846	0.866	0.644	0.818	-0.446	-1.44	-1.02	0.343	-0.849	-0.572	-2.06	-0.768	-0.811	-0.534	-0.538	-1.38	0.552 (inactive)
CCOC(=O)C[C@H]1[C@H](OC(=O)c2ccccc2-c2ccccc2)[C@@H](NC(=O)C2CCCCC2)c2cc(OCCCO)ccc2N1C(=O)c1ccc2ccccc2n1	0.632	0.0805 (inactive)	0.0553	-0.037	0.258	0.249	0.358	1.07	0.162	-0.0181	0.316	0.667	0.853	0.593	1.15	0.889	0.309	1.09	0.27	0.595 (inactive)
COc1cc(C(O)C2C=CC3C(=O)N(c4ccccc4)C(=O)C3N2Nc2ccccc2F)cc(OC)c1OC (stereo not given)	0.834	0.0894 (inactive)	0.0436	0.0409	0.648	3.14	0.443	1.32	-0.755	1.1	1.66	1.28	0.337	1.03	0.233	-0.171	-0.374	0.323	0.792	-0.397 (inactive)
COc1ccc(C(O)C2C=CC3C(=O)N(C)C(=O)C3N2N(c2ccccc2)c2ccccc2)cc1 (stereo not given)	0.86	0.828 (inactive)	0.016	-0.0657	0.728	1.49	0.0978	0.731	0.0617	0.632	2.06	0.906	0.167	0.805	1.03	0.149	1.25	-0.729	1.28	0.322 (inactive)
CCOC(=O)C1=CC[C@@H](c2ccc(OC)cc2)N(S(=O)(=O)c2ccc(C)cc2)[C@H]1c1ccc(C)cc1	0.446	0.477 (inactive)	0.0203	-0.084	0.222	1.99	0.423	1.34	-0.554	0.669	1.23	1.18	0.389	0.844	0.633	-0.0931	3.2	0.333	0.803	1.1 (inactive)
CCOC(=O)C[C@H]1[C@H](OC(=O)c2cc3ccccc3oc2=O)[C@@H](NC(=O)CC(C)C)c2cc(OCCCO)ccc2N1C(=O)Cc1ccc(OC)cc1	0.136	0.642 (inactive)	-0.0376	-0.146	0.607	0.935	0.18	0.887	0.0676	0.433	0.0111	0.43	-0.0515	0.942	0.642	0.443	0.613	0.849	0.158	0.411 (inactive)
CCOC(=O)C[C@H]1[C@H](OC(=O)c2ccccc2-c2ccccc2)[C@@H](NC(=O)c2ccc3ccccc3c2)c2cc(OCCCO)ccc2N1C(=O)Cc1ccc(OC)cc1	0.227	0.25 (inactive)	-0.186	-0.101	-0.165	0.14	0.232	-0.868	-0.341	-0.12	-0.262	-0.191	0.0564	0.805	0.0992	-0.0445	0.847	-0.0328	-0.178	-0.146 (inactive)
C=CCC(OC(C)=O)[C@@H]1[C@@H](N(Cc2cc3ccccc3o2)C(=O)Cc2ccc(OC)cc2)c2cc(OCCCO)ccc2N1C(=O)c1ccc2ccccc2n1 (stereo not given in full)	0.277	-0.0847 (inactive)	0.0642	-0.0303	-0.0176	0.361	-0.156	-0.11	0.498	0.0557	0.264	-0.314	0.138	0.301	0.654	0.0376	-0.194	0.0249	-0.0063	-0.219 (inactive)
CCOC(=O)C1=C[C@@H](C(C)(C)C)N(S(=O)(=O)c2ccc(C)cc2)[C@H]1c1ccc(C#N)cc1	0.684	-0.795 (inactive)	0.0935	0.0655	0.632	2.72	0.969	1.31	0.582	1.09	1.16	1.23	0.637	0.996	0.599	0.0014	1.53	0.307	1.08	1.82 (inactive)
O=C1N(CCS(=O)(=O)c2ccccc2)c2ccccc2C[C@]12N=C(c1ccc(OCCCO)cc1)O[C@@H]2c1ccccc1	0.815	1.86 (inactive)	-0.221	-0.0694	0.584	3.22	2.17	1.29	1.25	1.05	2.16	0.806	0.311	0.783	1.41	1.71	0.972	0.393	0.392	-0.889 (inactive)
COC(=O)[C@H](Cc1ccccc1)N1CC2=CCCC=C[C@@H]2[C@H]1[C@H](O)Cc1ccccc1	0.0618	0.495 (inactive)	0.17	-0.118	0.708	0.25	0.368	0.374	0.204	0.854	-0.305	0.431	-0.384	0.515	0.87	0.122	0.18	0.273	0.261	-0.62 (inactive)
